In PubChem BioAssay (EPA / NIEHS):
Where “and” joins values, the source holds several entries; their conditions need not be identical. Identical values can stand only once. A structure can be active in one record and inactive in another. Calls of active or inactive are those of the source. How the source made its calls: active means hit-call score of the fitted dose curve at least 0.9, where 1 is the maximum; inactive means score below 0.9.

What was measured:
[1] = read-out: TIMP metallopeptidase inhibitor 2 (TIMP2), TIMP2 (gene 7077); assay: BSK_KF3CT_TIMP2: BioMAP Diversity Plus: KF3CT Assay for TIMP metallopeptidase inhibitor 2 (TIMP2) Biomarker Activity (AID 2283071); settings: primary human keratinocytes with fibroblasts; actives raise or lower the signal
Summary of the method: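 Human primary keratinocyte/foreskin fibroblast co-culture dosed with chemical and sampled at 24 h. TIMP-2 levels quantified by ELISA; bidirectional fitting against DMSO negative control as baseline.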

[2] = read-out: Transforming growth factor beta 1 (TGFb1), TGFB1 (gene 7040); assay: BSK_KF3CT_TGFb1: BioMAP Diversity Plus: KF3CT Assay for Transforming growth factor beta 1 (TGFb1) Biomarker Activity (AID 2283072); settings: primary human keratinocytes with fibroblasts; actives raise or lower the signal
Summary of the method: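 Human keratinocyte plus foreskin fibroblast primary co-culture, dosed with chemical for 24 h. TGF-b1 quantified by ELISA. Activity fitted bidirectionally against DMSO negative control as baseline.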

[3] = read-out: C-C motif chemokine 2 (Homo sapiens) (UniProt P13500); assay: BSK_KF3CT_MCP1: BioMAP Diversity Plus: KF3CT Assay for Monocyte Chemoattractant Protein 1 (MCP1/CCL2) Biomarker Activity (AID 2283073); settings: primary human keratinocytes with fibroblasts; actives raise or lower the signal
Summary of the method: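 ELISA readout of MCP-1 after 24 h chemical dosing of a human skin primary co-culture of keratinocytes and foreskin fibroblasts. Activity was fitted in both directions against DMSO.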

[4] = read-out: Matrix Metallopeptidase 9 (MMP9), MMP9 (gene 4318); assay: BSK_KF3CT_MMP9: BioMAP Diversity Plus: KF3CT Assay for Matrix Metallopeptidase 9 (MMP9) Biomarker Activity (AID 2283074); settings: primary human keratinocytes with fibroblasts; actives raise or lower the signal;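 on AC50: MMP9 protein level quantified by ELISA in the co-culture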
Summary of the method: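 Human keratinocyte and foreskin fibroblast co-culture exposed to chemicals for 24 h; MMP9 biomarker measured by ELISA, bidirectional fitting relative to DMSO; cytotoxicity tracked by SRB total protein staining in parallel cultures.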

[5] = read-out: urokinase plasminogen activator (uPA), PLAU (gene 5328); assay: BSK_KF3CT_uPA: BioMAP Diversity Plus: KF3CT Assay for urokinase plasminogen activator (uPA) Biomarker Activity (AID 2283075); settings: primary human keratinocytes with fibroblasts; actives raise or lower the signal
Summary of the method: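 Primary human keratinocyte/foreskin fibroblast co-culture exposed to chemical; uPA measured by ELISA at 24 h. Bidirectional fit versus DMSO, with parallel SRB total-protein staining for cytotoxicity.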

CD40, CD40 (gene 958) = assay: BSK_LPS_CD40: BioMAP Diversity Plus: LPS Assay for CD40 Biomarker Activity (AID 2283076); settings: primary human HUVEC with PBMC; actives raise or lower the signal
Summary of the method: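 Cells were dosed, incubated 24 h, then assayed for CD40 by ELISA. Gain or loss of signal was analysed relative to DMSO controls. The culture paired human umbilical vein endothelium with peripheral blood mononuclear cells.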

[6] = read-out: Interleukin-8 (IL8), CXCL8 (gene 3576); assay: BSK_LPS_IL8: BioMAP Diversity Plus: LPS Assay for Interleukin-8 (IL8) Biomarker Activity (AID 2283078); settings: primary human HUVEC with PBMC; actives raise or lower the signal
Summary of the method: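 Readout is IL-8 by ELISA, taken 24 h after compounds were added to LPS-stimulated endothelial/PBMC co-cultures. Both increases and decreases relative to DMSO control were scored through bidirectional fitting.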

[7] = read-out: Interleukin-1 alpha (IL1a), IL1A (gene 3552); assay: BSK_LPS_IL1a: BioMAP Diversity Plus: LPS Assay for Interleukin-1 alpha (IL1a) Biomarker Activity (AID 2283080); settings: primary human HUVEC with PBMC; actives raise or lower the signal
Summary of the method: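 ELISA read-out of IL-1 alpha from a human primary vascular co-culture (endothelium plus PBMC) under LPS, sampled 24 hours post-dosing. Activity was fitted in both directions relative to DMSO controls.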

[8] = read-out: E-selectin (Homo sapiens) (UniProt P16581); assay: BSK_LPS_Eselectin: BioMAP Diversity Plus: LPS Assay for Eselectin Biomarker Activity (AID 2283077); settings: primary human HUVEC with PBMC; actives raise or lower the signal
Summary of the method: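 Primary human vascular co-culture (endothelium plus PBMC) was dosed with chemical, then E-selectin quantified by ELISA at 24 h. Endpoint values derive from bidirectional curve fitting relative to DMSO.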

[9] = BSK_LPS_SRB: Viability Assessment in the BioMAP Diversity Plus: LPS Assay (AID 2283079); settings: primary human HUVEC with PBMC;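 further: total protein by sulforhodamine B absorbance as a cytotoxicity measure; measured one day after compound addition; fitted in both directions against DMSO so loss or gain of signal counts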
Summary of the method: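 Readout is SRB absorbance at 560 nm (0.1% stain, TCA-fixed parallel cultures) as a total-protein cytotoxicity measure. Cells: primary human umbilical vein endothelium plus peripheral blood mononuclear cells, 24 h after chemical exposure; DMSO served as baseline.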

Measured: AC50

Chain of E-selectin (Homo sapiens) (P16581 whole entry, looked up): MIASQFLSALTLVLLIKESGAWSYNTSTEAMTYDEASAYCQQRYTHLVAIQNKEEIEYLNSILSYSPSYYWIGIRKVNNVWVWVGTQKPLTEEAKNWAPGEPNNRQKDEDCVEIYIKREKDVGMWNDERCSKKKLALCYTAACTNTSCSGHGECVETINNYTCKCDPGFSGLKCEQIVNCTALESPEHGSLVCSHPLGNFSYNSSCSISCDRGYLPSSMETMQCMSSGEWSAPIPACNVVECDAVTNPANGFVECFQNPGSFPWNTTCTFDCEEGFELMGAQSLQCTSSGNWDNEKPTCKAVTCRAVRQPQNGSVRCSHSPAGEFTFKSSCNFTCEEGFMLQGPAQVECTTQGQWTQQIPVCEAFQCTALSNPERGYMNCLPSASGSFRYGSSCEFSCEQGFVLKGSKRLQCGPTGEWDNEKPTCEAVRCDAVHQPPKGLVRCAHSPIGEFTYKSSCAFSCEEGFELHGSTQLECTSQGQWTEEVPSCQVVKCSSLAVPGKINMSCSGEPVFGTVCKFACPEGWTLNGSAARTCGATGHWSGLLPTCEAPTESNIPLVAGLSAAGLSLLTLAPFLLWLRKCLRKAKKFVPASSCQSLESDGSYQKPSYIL

O=S1(=O)CC(Cl)(Cl)C(Cl)(Cl)C1
active: [1] 1.36 µM | [2] 1.11 µM | [3] 1.38 µM | [4] 1.74 µM | [5] 2 µM | CD40, CD40 (gene 958) 0.457 µM | [6] 1.47 µM | [7] 518 nM

CC(=O)CCC=C(C)CCC=C(C)C
inactive: [1] | [2] | [3] | [4] | [5] | CD40, CD40 (gene 958) | [6] | [7]

CC(C)CCCC(C)(C)O
inactive: [1] | [3] | [4] | [5] | CD40, CD40 (gene 958) | [6] | [7]

CCCCN(CCO)CCO
inactive: [1] | [3] | [4] | [5] | CD40, CD40 (gene 958) | [6] | [7]
active: [5] 14.9 µM

C=C(C)C(=O)OCCC(F)(F)C(F)(F)C(F)(F)C(F)(F)C(F)(F)C(F)(F)C(F)(F)C(F)(F)F
inactive: [1] | [3] | [4] | [5] | CD40, CD40 (gene 958) | [6] | [7]

c1ccc(OCCOc2ccccc2)cc1
inactive: [1] | [3] | [4] | [5] | CD40, CD40 (gene 958) | [6] | [7]

O=C(O)C(F)(F)C(F)(F)C(F)(F)C(F)(F)C(F)(F)C(F)(F)C(F)(F)C(F)F
inactive: [1] | [3] | [4] | [5] | CD40, CD40 (gene 958) | [7]
active: [6] 8.81 µM and 17.9 µM

c1ccc2c(c1)-c1ccc3ccc4cccc5cc-2c1c3c45
active: [1] 0.825 µM | [3] 0.238 µM | CD40, CD40 (gene 958) 2.76 µM
inactive: [2] | [4] | [5] | [6] | [7]

C=C(F)C(=O)OC(C(F)(F)F)C(F)(F)F
inactive: [1] | [3] | [4] | [5] | CD40, CD40 (gene 958) | [6] | [7]

C=CC(=O)OCC(CO)(COC(=O)C=C)COC(=O)C=C
active: [1] 0.529 µM | [2] 0.415 µM | [3] 5.44 µM | [4] 0.4 µM | [5] 0.685 µM | CD40, CD40 (gene 958) 0.454 µM | [6] 3.97 µM | [7] 404 nM

CC1(C)[C@H](C=C(Cl)Cl)[C@H]1C(=O)OCc1cccc(Oc2ccccc2)c1
inactive: [1] | [2] | [3] | [4] | [5] | CD40, CD40 (gene 958) | [6] | [7]

O=C(O)C(F)(F)OC(F)(F)C(F)(F)OC(F)(F)C(F)(F)C(F)(F)C(F)(F)F
active: CD40, CD40 (gene 958) 48.6 µM
inactive: [1] | [3] | [4] | [5] | CD40, CD40 (gene 958) | [6] | [7]

NC(=O)c1c(Cl)cccc1Cl
inactive: [1] | [2] | [3] | [4] | [5] | CD40, CD40 (gene 958) | [6] | [7]

CCCCCCCCCC(=O)OCC
active: [2] 32.2 µM | [3] 13.3 µM
inactive: [1] | [4] | [5] | CD40, CD40 (gene 958) | [6] | [7]

O=S(=O)(O)C(F)(F)C(F)(F)OC(F)(F)C(F)(F)F
active: [6] 30 µM and 10 µM
inactive: [1] | [3] | [4] | [5] | CD40, CD40 (gene 958) | [7]

CCCO[Si](OCCC)(OCCC)OCCC
inactive: [1] | [3] | [4] | [5] | CD40, CD40 (gene 958) | [6] | [7]
active: [6] 3.97 µM

c1ccc(Sc2ccccc2)cc1
inactive: CD40, CD40 (gene 958)
active: [1] 27.8 µM | [2] 32 µM | [3] 32.8 µM | [4] 32.7 µM | [5] 33.1 µM | [6] 20 µM | [7] 33800 nM

CCCCOCCOCCO
inactive: [1] | [2] | [3] | [4] | [5] | CD40, CD40 (gene 958) | [6] | [7]

CCn1cc(C(=O)O)c(=O)c2ccc(C)nc21
inactive: [1] | [3] | [4] | [5] | CD40, CD40 (gene 958) | [8] | [6] | [9] | [7]

CC(C)(CO)CO
inactive: [1] | [3] | [4] | [5] | CD40, CD40 (gene 958) | [6] | [7]

CC(=O)c1ccc(C)cc1
inactive: [1] | [3] | [4] | [5] | CD40, CD40 (gene 958) | [6] | [7]

OCC(F)(OC(F)(F)C(F)(OC(F)(F)C(F)(F)C(F)(F)F)C(F)(F)F)C(F)(F)F (stereo not given)
inactive: [3] | CD40, CD40 (gene 958) | [6] | [9]
active: [1] 5.58 µM and 5.62 µM | [3] 5.14 µM | [4] 5.19 µM and 3.33 µM | [5] 5.49 µM and 3.33 µM | CD40, CD40 (gene 958) 1.1 µM | [8] 5.03 µM and 3.77 µM | [7] 5.01 µM and 4.53 µM

CCCCCCCC1CCCC1=O (stereo not given)
inactive: CD40, CD40 (gene 958) | [6] | [7]
active: [1] 31.3 µM | [2] 36.3 µM | [3] 31.5 µM | [4] 28.7 µM | [5] 35.6 µM
